HP1b chromo inh: inhibitors of HP1-beta chromodomain binding to methylated histone tails. P83916. AlphaScreen HP1-beta / biotin-H3K9me3 peptide binding. Potency, µM (highest dose often 114 µM), for inactives: top-dose activity change, negative = inhibition, most hits filed as inhibitors. hit rate 0.56% among 390,000. AID 540317; further: nearly all actives have a fitted effect of over 70% in size
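AlphaScreen: HP1-beta (50 nM) preformed 30 min with biotin-H3(1-18)K9me3 peptide (50 nM) in PBS pH 7.4, 0.01% Tween-20. Compound added for 30 min at RT, then streptavidin donor/nickel chelate acceptor beads (10 ug/mL) for 30 min.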
JMJD2A Tudor: JMJD2A Tudor domain (human) inhibition | Potency, µM (doses to about 114 µM), for inactives: at the highest dose activity change, negative = inhibition, hits mostly inhibitors | O75164 | AID 504339 | hit rate 4.4% among 390,000 | AlphaScreen JMJD2A-Tudor / H3K4me3 peptide binding; further: on the % scale 0 is the no-effect control and ±100 the full control effect; nearly all actives have a fitted effect of over 50% in size
Target sequence (O75164 whole entry, looked up, the tested form may be a part): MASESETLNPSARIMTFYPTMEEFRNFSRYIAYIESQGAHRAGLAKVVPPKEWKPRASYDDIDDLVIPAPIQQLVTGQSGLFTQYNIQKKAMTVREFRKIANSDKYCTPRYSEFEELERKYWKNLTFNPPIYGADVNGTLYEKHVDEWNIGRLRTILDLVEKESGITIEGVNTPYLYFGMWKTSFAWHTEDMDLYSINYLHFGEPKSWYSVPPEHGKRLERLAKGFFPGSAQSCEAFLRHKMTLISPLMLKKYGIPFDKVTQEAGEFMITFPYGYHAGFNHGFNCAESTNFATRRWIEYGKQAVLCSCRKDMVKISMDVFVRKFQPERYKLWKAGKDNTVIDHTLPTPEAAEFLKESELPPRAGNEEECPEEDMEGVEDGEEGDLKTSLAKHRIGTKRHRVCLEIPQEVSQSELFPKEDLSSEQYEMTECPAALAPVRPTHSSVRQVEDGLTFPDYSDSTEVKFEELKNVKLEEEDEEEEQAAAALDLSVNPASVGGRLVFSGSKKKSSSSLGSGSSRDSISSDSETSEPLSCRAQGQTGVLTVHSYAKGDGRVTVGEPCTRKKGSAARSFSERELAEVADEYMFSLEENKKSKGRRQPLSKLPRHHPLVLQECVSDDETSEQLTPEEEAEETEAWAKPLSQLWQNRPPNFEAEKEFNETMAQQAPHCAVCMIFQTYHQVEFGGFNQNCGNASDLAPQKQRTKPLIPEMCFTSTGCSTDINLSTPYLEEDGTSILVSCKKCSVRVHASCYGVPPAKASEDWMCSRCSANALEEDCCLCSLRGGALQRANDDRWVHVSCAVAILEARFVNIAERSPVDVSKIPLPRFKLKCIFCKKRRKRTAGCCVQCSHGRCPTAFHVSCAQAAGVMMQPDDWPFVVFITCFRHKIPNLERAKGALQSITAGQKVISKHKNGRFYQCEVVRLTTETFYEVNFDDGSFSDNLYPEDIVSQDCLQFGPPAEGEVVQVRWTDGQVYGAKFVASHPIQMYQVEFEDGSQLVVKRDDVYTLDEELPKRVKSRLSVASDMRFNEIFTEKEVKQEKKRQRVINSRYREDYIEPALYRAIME
BAZ2B block: BAZ2B (human) inhibition; Q9UIF8; Potency, µM (titrated, usually from 114 µM), without a hit: at the highest dose activity change, negative = inhibition, usual class: inhibitors; hit rate 4.4% among 360,000; AlphaScreen BAZ2B-H3K14Ac peptide displacement; further: on the % scale 0 is the no-effect control and ±100 the full control effect; nearly all actives have a fitted effect of over 60% in size
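AlphaScreen displacement of biotin-H3(5-23)K14Ac peptide (50 nM final) from BAZ2B (50 nM final) in PBS pH 7.4, 0.01% Tween-20; complex preformed 30 min RT, then compounds (top 110 uM) 30 min RT, beads 20 min dark.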
Sfp PPTase inh: blocks B. subtilis Sfp PPTase activity. Potency, µM, inactives show largest response in the series, negative = inhibition, actives largely listed as inhibitors. Biochemical Sfp PPTase activity, qHTS. hit rate 3.5% among 310,000. Q9F4F7;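 further: the enzyme is Sfp with the accession as filed and its product quenches rhodamine fluorescence; 0% = enzyme reaction without inhibitor and -100% = no enzyme wells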
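After 15 min at room temperature with compound, 15 nM Sfp received 5 uM rhodamine-CoA plus 12.5 uM BHQ-2-ybbR (50 mM Hepes pH 7.6, 10 mM MgCl2). Rate came from the fluorescence difference over 30 min, ex 525/em 598 nm.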
G9a inh: G9a (human) methyltransferase inhibition; Q96KQ7; G9a H3K9 monomethylation, AlphaScreen, 2 h; Potency, µM (doses to about 102 µM), without a hit: at the highest dose activity, negative = inhibition, usual class: inhibitors; hit rate 8.8% among 350,000; AID 504332; further: on the % scale 0 is the no-effect control and ±100 the full control effect; nearly all actives have a fitted effect of over 75% in size
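Chemiluminescent proximity detection of H3K9 monomethylation, read after 10 min bead incubation in the dark. Reaction: 20 nM G9a, 500 nM biotin-H3K9 peptide, 20 uM SAM cofactor, 2 h, room temperature, following 15 min enzyme-compound preincubation.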
TDP1 inh: inhibitors of human tyrosyl-DNA phosphodiesterase TDP1; Q9NUW8; recombinant TDP1, AlphaScreen DNA substrate cleavage; Potency, µM (top dose mostly 130 µM), inactives show at the highest dose activity change, negative = inhibition, actives largely listed as inhibitors; hit rate 0.28% among 350,000; AID 485290; further: on the % scale 0 is the no-effect control and ±100 the full control effect; nearly all actives have a fitted effect of over 40% in size
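Recombinant E. coli-expressed Tdp1 (1 nM) preincubated with compound 15 min at RT, then 5'-biotin/3'-phosphotyrosine-FITC DNA substrate (15 nM) added for 5 min. AlphaScreen beads (10 ug/ml) added, 10 min RT; tyrosine-FITC cleavage read as signal loss.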
* marks the source's active call; other numbers are inactive results; ? = inconclusive; . = not tested or not shown; ! = repeats disagree; [ ] = another dose, or the depositor's remark. Rows were chosen to be rich in hits. Some 12% of all compounds tested hit in one or more screens of this group. The call rests on the fitted dose curve; in most records, active means well fitted curve in the direction sought with a large enough effect; inconclusive means small, poorly fitted or top-dose-only effect, or another doubt; inactive means no such curve, though single readings can be large; an effect the other way counts as inactive or inconclusive. Potency means the concentration at half of the fitted maximal effect.

SMILES	HP1b chromo inh	JMJD2A Tudor	BAZ2B block	Sfp PPTase inh	G9a inh	TDP1 inh
Cc1c(C(=O)NN)nn(-c2ccc(F)cc2)c(=O)c1C#N	43.5%	-11.2%	-0.2%	6.2%	-17.7%	.
O=C1ON=C(c2ccccc2[N+](=O)[O-])/C1=C/c1cccc([N+](=O)[O-])c1O	29.7%	?	-2.5%	.	1µM*	-0.1%
Cc1cn(CC(C)C)c(=O)n(-c2ccccc2)c1=O	17.0%	-3.4%	.	.	.	.
CC(C)OC(=O)[C@@H]1C=C[C@H](C)[C@@H](CCCCOCc2ccccc2)O1	.	.	.	11.2%	.	3.1%
Cc1ccc2nc(N3C(=O)C(O)=C(C(=O)c4ccco4)C3c3cccs3)sc2c1 (stereo not drawn)	-21.4%	17.8µM*	44.7µM*	?	25.1µM*	7.7%
Clc1cccc(CN2CCN(Cc3ccco3)CC2)c1	20µM*	1.78µM*	17.8µM*	?	7.94µM*	.
O=C1CN(C(=O)COc2ccccc2Cl)c2ccccc2N1	31.0%	-11.3%	-5.4%	.	?	1.4%
O=C(Nc1nnc(SCc2ccccn2)s1)C1CC(=O)N(c2ccccc2)C1 (stereo not drawn)	31.0%	-4.8%	-8.7%	10.3%	?	0.0%
Cc1[nH]c(C)c(S(=O)(=O)NCC(C)c2ccccc2)c1C(=O)N1CCCCC1 (stereo not drawn)	52.6%	-9.6%	-16.3%	5.5%	.	2.0%
COc1ccccc1-n1ccnc1SCC(=O)NC1CCCC1	2.0%	-9.4%	-3.6%	0.0%	-5.1%	-12.3%
Cn1cccc1C(=O)C(=O)Nc1ccc(F)c(F)c1	28.5%	-11.0%	2.1%	3.0%	18.8%	0.0%
COc1ccc(C(=O)N(Cc2ccc(N(C)C)cc2)Cc2ccco2)cc1Cl	?	35.5µM*	20µM*	.	?	14.7%
Cc1cc(C)n(CC(=O)NNC(=O)C2CC(=O)N(Cc3ccccc3Cl)C2)n1 (stereo not drawn)	35.7%	-3.7%	-1.3%	26.0%	44.7µM*	-7.5%
Cc1ccc(C2/C(=C(/O)c3ccc4c(c3)CC(C)O4)C(=O)C(=O)N2CCCn2ccnc2)cc1 (stereo not drawn)	34.4%	11.3%	?	19.6%	44.7µM*	6.9%
COc1ccccc1NC(=O)c1c(C)cc(C)nc1SCC(=O)Nc1cccc(C)c1	36.9%	-4.3%	-27.4%	.	-24.8%[59 µM]	1.6%
Cc1ccc(-n2ncc(C(=O)NCCCN3CCN(C)CC3)c2C2CCN(C(=O)OC(C)(C)C)CC2)c(C)c1	19.8%	-8.7%	4.0%[57.1 µM]	.	-29.9%[59 µM]	2.1%
COc1ccccc1CCNCc1ccc(OC)c(OCc2ccccc2)c1	?	3.16µM*	?	?	?	-2.6%
S=c1[nH]nc(COc2ccccc2)n1/N=C/C(Cl)=C/c1ccccc1	?	?	?	56.2µM*	9.5%[0.501 µM]	13.5%
CCOC(=O)c1c(-c2ccccc2)csc1NC(=O)c1cc(-c2ccc(F)cc2)on1	-14.9%	0.7%	-10.1%	.	3.98µM*	0.0%
CCS(=O)(=O)c1ncc(Cl)c(C(=O)Nc2ccc(S(=O)(=O)N3CCCC(C)C3)cc2)n1 (stereo not drawn)	-5.0%[57 µM]	?	-24.2%[57.1 µM]	?	79.4µM*	8.4%
CC1CN(S(=O)(=O)c2ccc(C(=O)OCc3ccc(C#N)cc3)cc2)CC(C)O1 (stereo not drawn)	47.1%	-1.6%	-2.1%	.	-6.1%[59 µM]	0.9%
O=Nc1c(O)ccc2cc(S(=O)(=O)O)ccc12	9.0%	2.82µM*	.	.	.	.
O=S(=O)(c1ccc2oc(=S)[nH]c2c1)N1CCOCC1	-41.3%	79.4µM*	-38.1%	.	1.26µM*	4.0%
c1ccc2[nH]c(CCCc3nc4ccccc4[nH]3)nc2c1	54.0%	-11.9%	-5.6%	16.1%	56.2µM*	.
CC1=NN(c2ccc(C)cc2C)C(=O)C1C(c1ccccc1)C1C(=O)N(c2ccc(C)cc2C)N=C1C (stereo not drawn)	-0.9%	?	56.2µM*	-8.9%	?	0.0%
SMILES	HP1b chromo inh	JMJD2A Tudor	BAZ2B block	Sfp PPTase inh	G9a inh	TDP1 inh
COc1cccc(CN(C)C(=O)c2cccc(OCc3ccccc3)c2)c1	141.0%	48.8%	61.1%	-28.2%	77.5%	0.4%
CCOc1ccc2nc(NC3=NC(C)(C)C=C(C)N3)nc(C)c2c1	32.5%	-24.4%[57.1 µM]	?	-2.5%	-46.1%[59 µM]	3.4%
Cc1onc(-c2c(F)cccc2Cl)c1C(=O)NCc1ccc(S(N)(=O)=O)cc1	24.8%	1.3%	-4.3%	.	2.2%[59 µM]	0.3%
N#CC1=C(N)C2=CCCC[C@H]2[C@H](c2ccc(Br)cc2)C1(C#N)C#N	42.7%	-26.4%	-33.8%	7.08µM*	?	-1.4%
CSc1ccccc1C(=O)Nc1cc([N+](=O)[O-])ccc1C	15.2%	-3.4%	-15.5%	-12.7%	10µM*	-1.2%
COc1ccccc1-c1nnc(SCc2ccccn2)n1C	5.4%	-1.3%	4.5%	-13.1%	19.9%[12.7 µM]	5.7%
CCN1CCCc2cc(CN(CCN3CCOCC3)C(=S)Nc3ccc(OC)c(OC)c3)ccc21	30.2%	-26.5%[11.4 µM]	-33.8%	15.7%	-6.8%[59 µM]	7.9%
O=C1/C(=C/c2cccnc2)SC(=S)N1CCc1ccccc1	12.0%	-27.5%	10µM*	-0.6%	.	4.8%
O=C(COc1cccc2c1CCN(Cc1ccc(Cl)cc1)C2=O)N1CCOCC1	19.9%	-9.9%	-14.1%	10.7%	4.0%	8.9%
Cn1nnnc1SCC1=C(C(=O)O)N2C(=O)[C@@H](NC(=O)[C@@H](O)c3ccccc3)[C@@H]2SC1	.	.	.	-16.7%	?	9.2%[21 µM]
COc1ccc(CNc2ncncc2-c2cccc(NS(C)(=O)=O)c2)c(OC)c1	.	.	.	3.0%	-30.5%[0.501 µM]	.
O=C(CSc1nncc2ccccc12)Nc1ccc(C(=O)O)cc1	39.5%	-7.6%	?	50.1µM*	.	-18.9%
CCOC(=O)C1CCCN(C(=O)CSc2nc(C)cc(C)n2)C1 (stereo not drawn)	-0.9%	?	-1.5%	-2.2%	-23.4%	-3.0%
N#Cc1ccc(OC(=O)c2cnccn2)cc1	7.6%	?	79.4µM*	-18.3%	31.6µM*	0.0%
CCc1ccc(-c2cc(C)no2)cc1S(=O)(=O)N1CCOc2ccccc21	44.0%	1.5%	1.2%	4.1%	23.0%	0.1%
Cc1ccc(/C=C2/NC(=O)N(Cc3ccccc3)C2=O)s1	-1.0%	-10.9%	?	50.1µM*	?	-2.5%
O=C(COc1ccccc1[N+](=O)[O-])N1CCCc2ccccc21	19.0%	-15.4%	-6.6%	-4.1%	70.8µM*	.
Cc1ccc(NC(=S)NCCc2ccccc2)nc1	21.8%	-20.0%	-32.2%	-8.8%	1.58µM*	5.5%
Nc1c2c(nc3sc4c(c13)CCCC4)-c1ccccc1CC2	5.5%	-14.2%	-2.0%	11.0%	-1.3%	0.0%
